# Compound activity deposited in PubChem BioAssay by several laboratories.
# Most compounds without a hit are left out; they make up all but 3.3% or so of the library.
# FXN GAA850 act = frataxin GAA850 promoter activation | AID 540364 | HEK293 lucGAA850 FXN promoter luciferase reporter, 24 h; percent of 10 µM SAHA response | 360,000 tested, 0.56% active | activation, % at 6 µM;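 active means activation above the average of all compounds screened plus 3 SD, cutoff fixed separately per campaign, cut at about 7.5% in these data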
# C2C12 statin = suppressors of simvastatin-induced myotoxicity in C2C12 myotubes; 330,000 tested, 0.78% active; AID 602340; ATP luminescence, 48 h; scaled: DMSO 0, geranylgeraniol control 100; rescue of ATP level, % at 7.49 µM;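 active means mean ATP rescue above about 67%, or every replicate alone reaching that limit, limit read from the data, passing the limit was not always enough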;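 further: myotubes were challenged with 10 µM simvastatin during compound exposure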
# esBAF inh = inhibitors of esBAF chromatin remodeling in mouse ES cells; Bmi1-luciferase knock-in reporter, 24 h; 100% = twice the neutral-well signal; reporter increase, % at 12.5 µM; 350,000 tested, 2% active; AID 602393; in the data active means activation above about 40%;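 further: a rise in the Bmi1 reporter signal indicates esBAF inhibition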
# Wnt act = activates Wnt/beta-catenin signaling in a reporter cell assay; activator, plate reader; activation, % at 9.35 µM; 300,000 tested, 1.2% active; AID 743398; in the data active means activation above about 30%, passing the limit was not always enough
# MITF act = increases MITF-driven TRPM1 promoter luciferase signal; SK-MEL-5 TRPM1-promoter luciferase, 24 h; % of positive control, neutral wells = 0; activation, % at 12.5 µM; 300,000 tested, 0.75% active; AID 588334;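 active means mean activation of at least 80% with every replicate also reaching 80%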
# A number is an active result; i = inactive; ? = inconclusive; nt = not tested or not shown.
SMILES,FXN GAA850 act,C2C12 statin,esBAF inh,Wnt act,MITF act
Cc1ccc(C)n1-c1ccc(-c2nnco2)cc1,i,nt,nt,nt,i
COc1ccc(S(=O)(=O)Nc2cccc3c2O[C@H](CN(C)C(=O)NC(C)C)[C@@H](C)CN([C@@H](C)CO)C3=O)cc1,nt,nt,i,nt,nt
CCNC(=O)C[C@H]1C=C[C@H](NC(=O)NC2CCCCC2)[C@H](CO)O1,nt,i,i,nt,nt
Cc1cccc(-n2ncc3c(NCCCN4CCCC4=O)ncnc32)c1,i,nt,nt,i,i
COc1ccccc1C(=O)Nc1ccccc1C(=O)NC1CCCCC1,i,i,i,i,i
C[C@H](CO)N1C[C@H](C)[C@@H](CN(C)CC2CC2)OCCCC[C@H](C)Oc2ccc(NS(=O)(=O)c3ccc(Cl)cc3)cc2C1=O,nt,nt,i,nt,nt
C[C@H](CO)N1C[C@H](C)[C@@H](CN(C)C(=O)Nc2ccccc2)Oc2ccc(NS(=O)(=O)c3ccc(Cl)cc3)cc2CC1=O,nt,i,i,nt,nt
Cn1cnc(S(=O)(=O)N[C@@H]2C=C[C@H](CC(=O)N3CCN(c4ccccc4)CC3)O[C@H]2CO)c1,nt,i,i,nt,nt
O=C(Nc1ccc(F)cc1)c1ccc2nsnc2c1,i,i,?,39.2,i
COc1ccccc1/C=C/C=N/n1c(-c2ccccn2)n[nH]c1=S,i,i,56,i,?
C[C@@H]1CN([C@@H](C)CO)C(=O)c2cccc(NS(C)(=O)=O)c2O[C@@H]1CN(C)C(=O)Nc1ccc2c(c1)OCO2,nt,nt,i,nt,nt
O=C(/C=C/c1cccs1)c1ccc(N2CCOCC2)cc1,i,i,52,i,i
COc1ccc(Br)cc1C1SCCN1S(C)(=O)=O (stereo not given),i,118,i,i,i
C=CCn1c(SCC(=O)NC2CCCC2)nc2scc(-c3ccco3)c2c1=O,i,116,i,i,i
Cn1nc(-c2ccc(S(N)(=O)=O)s2)cc1C(F)(F)F,i,i,i,i,i
Cc1ccc(OCCCC(=O)N(C)CC(=O)Nc2ccccc2Br)cc1,i,nt,nt,i,i
Cc1ccc(S(=O)(=O)N(C)C[C@@H]2Oc3ccc(NC(=O)Cc4ccccc4)cc3CC(=O)N([C@@H](C)CO)C[C@@H]2C)cc1,nt,i,i,nt,nt
CCOC(=O)c1ccc(CSc2nnc(N)s2)cc1,i,i,48,nt,nt
CCS(=O)(=O)Nc1ccc2c(c1)C(=O)N(C)C[C@H](OC)[C@H](C)CN(C(=O)C1CCC1)[C@H](C)CO2,nt,i,i,nt,nt
C[C@@H]1CN([C@H](C)CO)C(=O)c2cc(C#CC3CC3)cnc2O[C@@H]1CN(C)S(C)(=O)=O,nt,i,i,nt,nt
O=C(c1ccc2c(c1)OCO2)N1CCc2ccccc2C1,i,i,45,i,i
COc1cc2ccccc2cc1C(=O)NC1CCC(C)CC1 (stereo not given),i,i,57,38,118
C[C@H]1CN([C@@H](C)CO)C(=O)Cc2cc(NS(=O)(=O)c3cccs3)ccc2O[C@H]1CN(C)S(=O)(=O)c1cccs1,nt,i,i,nt,nt
Oc1ccc(/C=C/c2ccc3cccc(O)c3n2)cc1Br,i,i,77,i,i
Cc1ccc(Cl)c(OCC(=O)Nc2cccnc2)c1,i,i,i,i,101
SMILES,FXN GAA850 act,C2C12 statin,esBAF inh,Wnt act,MITF act
CNC[C@H]1Oc2ncc(-c3ccccc3C)cc2C(=O)N([C@@H](C)CO)C[C@H]1C,nt,i,i,nt,nt
Cc1cc(C(=O)Nc2ccc(OCc3ccccc3)cc2)c(C)o1,i,i,44,i,i
Cc1ccc(Sc2cc(C)nc(-c3ccccn3)n2)cc1,i,nt,nt,33,nt
CCn1c(NC(=O)c2ccccc2)nc2ccccc21,i,nt,nt,31,nt
CCCCC#Cc1ccc2c(c1)COc1c3ccccc3nn1-2,i,i,71,i,i
Cc1ccc(S(=O)(=O)NCC(=O)OCC(=O)c2ccc(Br)s2)cc1,i,i,i,nt,i
Cc1ccc(F)cc1NC(=O)c1ccc(OCC2CCCO2)cc1 (stereo not given),i,i,47,i,i
C=CCSc1nc(=O)n2ccc(C)cc2n1,i,i,i,i,i
Cc1ccc(S(=O)(=O)NCC(=O)OCC(=O)c2cccs2)cc1,i,124.8,i,i,i
COc1ccccc1NC(=O)c1ccc2nc(-c3ccccc3)c(-c3ccccc3)nc2c1,i,84,i,i,i
Cc1ccc2c(c1)COc1c3ccc(C(=O)O)cc3nn1-2,i,i,i,i,i
C[C@@H]1CN([C@@H](C)CO)C(=O)c2cc(C#CC(C)(C)O)cnc2O[C@@H]1CN(C)C(=O)C1CCCCC1,nt,i,i,nt,nt
O=[N+]([O-])c1cccc(-c2c(-c3ccccc3)ncc3ccc(F)cc23)c1,i,121,i,i,i
C[C@@H]1CN([C@H](C)CO)S(=O)(=O)c2ccc(-c3cccc(F)c3)cc2O[C@H]1CN(C)C(=O)C1CC1,nt,i,i,nt,nt
